Results on 11 substances are retold here after ChEMBL document CHEMBL1201862, “PubChem BioAssay data set” (2004).

Hit rate of the full screen: of about 55,000 sequences, about 3,800 (6.9%) were called active. Cut-off read from the data, not from the text of the source: active = GI50 up to about 1.1 µM and inactive = higher. A selection follows. Measured potencies and affinities stand elsewhere.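 Five concentrations, 48 hours, 96-well plates. GI50: concentration for 50% inhibition of growth.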

The test system of the assay is CAKI-1. The assay is described as follows: NCI tumour cell line growth inhibition, 48 h.
“[Bis(aminomethyl)pentamethylenesilane]dichloropaltinum(II), CHEMBL2146202” showed a GI50 of 2.26 µM. For “[Bis(aminomethyl)tetramethylenesilane]tetrachloropaltinum(IV), CHEMBL2146189” the value was 5.92 µM; for “[Bis(aminomethyl)diethylsilane]tetrachloroplatinum(IV), CHEMBL2146203”, 4.06 µM; for “[Bis(aminomethyl)ethylmethylsilane]tetrachloroplatinum(IV), CHEMBL2146192”, 1.19 µM. For CISPLATIN, CHEMBL11359, the GI50 was determined as 1.99 µM. The same measure for “[Bis(aminomethyl)dimethylsilane]tetrachloroplatinum(IV), CHEMBL2146190”: 4.05 µM; for “[Bis(aminomethyl)dimethylsilane]dichloroplatinum (II), CHEMBL2146201”: 12 µM. The substance “[Bis(aminomethyl)pentamethylenesilane]tetrachloropaltinum(IV), CHEMBL2146204” gave a GI50 of 2.14 µM. “mu-(1,7-nanodiamine-N,N')bis-(cis-aminedichloroplatimum (II)), CHEMBL2146215” displayed a GI50 of 50.6 µM. Take “[Bis(aminomethyl)tetramethylenesilane]dichloropaltinum(II), CHEMBL2146205”: the GI50 was 13.6 µM. For the substance “cis-Bis[[(trimethylsilyl)methyl]amino]tetrachloroplatinum(IV), CHEMBL2146191”, the GI50 amounted to 11.9 µM.
